What was measured:
Experiment in all cases: log2 ratio of Biotin-Ahx-Ub-VS probe labelling (fragment/DMSO); higher = less target engagement (more negative = stronger competition), active = hit call of the paper (q ≤ 0.05, log2 ratio ≤ -1)
Conditions in all cases: compound concentration: 200 uM; treatment time: 3 h
[1] = biological target: USP34 (UniProt Q70CQ2)
Outline: (§1)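 HEK293T lysate in Tris/CHAPS/IGEPAL buffer with protease inhibitors (495 µg per sample) was given fragment at 200 µM or vehicle for 3 h, in triplicate. It then received Biotin-Ahx-Ub-VS at 0.5 µM final for 1 h. Labelled DUBs were NeutrAvidin-enriched, digested with LysC and trypsin, and run by diaPASEF LC-MS/MS. Values are average log2 fragment/vehicle ratios by unpaired t-test on global-median-normalised Spectronaut quantities of proteins with ≥2 unique peptides.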

[2] = biological target: T1, USP36 (UniProt Q9P275)
T1 sequence (whole entry): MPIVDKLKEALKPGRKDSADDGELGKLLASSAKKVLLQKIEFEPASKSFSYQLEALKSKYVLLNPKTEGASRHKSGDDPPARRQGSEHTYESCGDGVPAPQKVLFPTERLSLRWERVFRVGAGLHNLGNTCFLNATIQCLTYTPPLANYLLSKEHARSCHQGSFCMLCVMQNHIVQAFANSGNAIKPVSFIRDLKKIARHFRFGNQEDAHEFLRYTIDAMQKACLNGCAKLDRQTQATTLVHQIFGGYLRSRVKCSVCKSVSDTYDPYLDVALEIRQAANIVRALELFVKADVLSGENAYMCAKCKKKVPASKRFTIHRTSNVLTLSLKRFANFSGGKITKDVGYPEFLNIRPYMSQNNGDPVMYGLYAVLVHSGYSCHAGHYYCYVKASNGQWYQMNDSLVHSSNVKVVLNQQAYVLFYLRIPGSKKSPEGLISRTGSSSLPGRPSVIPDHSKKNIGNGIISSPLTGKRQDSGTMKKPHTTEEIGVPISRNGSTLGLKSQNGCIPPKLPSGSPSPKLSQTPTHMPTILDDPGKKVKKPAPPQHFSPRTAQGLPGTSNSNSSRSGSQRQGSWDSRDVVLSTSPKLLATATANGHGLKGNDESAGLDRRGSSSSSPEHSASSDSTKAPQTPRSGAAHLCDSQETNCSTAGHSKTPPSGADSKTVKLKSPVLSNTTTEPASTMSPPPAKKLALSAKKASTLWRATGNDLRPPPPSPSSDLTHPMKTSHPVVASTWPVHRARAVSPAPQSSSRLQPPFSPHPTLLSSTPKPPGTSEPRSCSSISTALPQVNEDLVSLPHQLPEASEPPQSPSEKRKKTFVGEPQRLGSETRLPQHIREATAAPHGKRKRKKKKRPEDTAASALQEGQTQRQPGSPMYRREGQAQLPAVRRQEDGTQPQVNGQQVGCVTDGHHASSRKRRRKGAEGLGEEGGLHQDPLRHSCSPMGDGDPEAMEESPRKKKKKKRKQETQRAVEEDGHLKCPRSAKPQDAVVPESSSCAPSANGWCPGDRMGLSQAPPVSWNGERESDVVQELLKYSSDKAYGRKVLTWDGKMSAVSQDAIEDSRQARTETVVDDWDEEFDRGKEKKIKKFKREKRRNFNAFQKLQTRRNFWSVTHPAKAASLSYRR
Outline: as §1

[3] = biological target: T2, USP38 (UniProt Q8NB14)
T2 sequence (whole entry): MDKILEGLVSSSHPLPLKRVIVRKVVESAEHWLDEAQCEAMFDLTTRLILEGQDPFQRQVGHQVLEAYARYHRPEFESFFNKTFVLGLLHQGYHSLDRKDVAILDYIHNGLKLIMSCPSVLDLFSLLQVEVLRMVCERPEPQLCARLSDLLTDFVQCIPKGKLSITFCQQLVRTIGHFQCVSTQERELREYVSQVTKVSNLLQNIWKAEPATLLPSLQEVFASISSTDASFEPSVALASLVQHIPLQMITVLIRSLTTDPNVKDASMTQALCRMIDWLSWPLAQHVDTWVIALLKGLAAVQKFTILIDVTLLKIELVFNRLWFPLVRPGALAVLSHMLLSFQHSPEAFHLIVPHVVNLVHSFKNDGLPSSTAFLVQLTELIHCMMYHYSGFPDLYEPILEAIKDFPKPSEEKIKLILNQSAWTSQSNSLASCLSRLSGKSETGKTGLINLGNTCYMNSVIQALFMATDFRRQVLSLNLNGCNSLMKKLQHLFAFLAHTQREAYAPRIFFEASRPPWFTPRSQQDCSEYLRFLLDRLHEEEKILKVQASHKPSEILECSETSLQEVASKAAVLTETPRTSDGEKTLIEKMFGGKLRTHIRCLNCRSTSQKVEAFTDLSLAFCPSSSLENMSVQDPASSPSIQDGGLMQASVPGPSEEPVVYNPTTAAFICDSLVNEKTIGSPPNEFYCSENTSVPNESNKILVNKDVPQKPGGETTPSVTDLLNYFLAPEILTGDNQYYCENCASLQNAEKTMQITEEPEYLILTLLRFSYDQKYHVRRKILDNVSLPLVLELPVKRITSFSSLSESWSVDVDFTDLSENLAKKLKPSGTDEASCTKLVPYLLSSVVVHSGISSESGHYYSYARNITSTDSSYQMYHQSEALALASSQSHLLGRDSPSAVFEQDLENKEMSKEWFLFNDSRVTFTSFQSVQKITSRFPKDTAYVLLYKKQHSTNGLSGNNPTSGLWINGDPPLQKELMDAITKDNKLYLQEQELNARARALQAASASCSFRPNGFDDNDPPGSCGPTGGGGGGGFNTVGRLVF
Outline: as §1

[4] = biological target: T3, USP39 (UniProt Q53GS9)
T3 sequence (whole entry): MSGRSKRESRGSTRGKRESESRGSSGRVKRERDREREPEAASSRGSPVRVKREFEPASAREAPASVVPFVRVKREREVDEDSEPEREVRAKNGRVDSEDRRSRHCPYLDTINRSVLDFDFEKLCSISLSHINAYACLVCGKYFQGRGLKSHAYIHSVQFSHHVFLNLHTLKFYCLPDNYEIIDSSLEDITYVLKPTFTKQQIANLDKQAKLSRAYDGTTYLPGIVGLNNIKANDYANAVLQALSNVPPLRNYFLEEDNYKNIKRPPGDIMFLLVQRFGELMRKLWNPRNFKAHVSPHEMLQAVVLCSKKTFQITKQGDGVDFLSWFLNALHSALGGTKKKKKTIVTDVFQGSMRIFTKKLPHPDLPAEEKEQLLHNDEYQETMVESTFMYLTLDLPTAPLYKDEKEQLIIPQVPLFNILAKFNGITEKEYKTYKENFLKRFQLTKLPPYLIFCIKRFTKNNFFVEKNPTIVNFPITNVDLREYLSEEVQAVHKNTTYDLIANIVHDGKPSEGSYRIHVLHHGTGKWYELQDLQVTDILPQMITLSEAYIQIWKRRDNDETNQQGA
Outline: as §1

[5] = biological target: T4, USP4 (UniProt Q13107)
T4 sequence (whole entry): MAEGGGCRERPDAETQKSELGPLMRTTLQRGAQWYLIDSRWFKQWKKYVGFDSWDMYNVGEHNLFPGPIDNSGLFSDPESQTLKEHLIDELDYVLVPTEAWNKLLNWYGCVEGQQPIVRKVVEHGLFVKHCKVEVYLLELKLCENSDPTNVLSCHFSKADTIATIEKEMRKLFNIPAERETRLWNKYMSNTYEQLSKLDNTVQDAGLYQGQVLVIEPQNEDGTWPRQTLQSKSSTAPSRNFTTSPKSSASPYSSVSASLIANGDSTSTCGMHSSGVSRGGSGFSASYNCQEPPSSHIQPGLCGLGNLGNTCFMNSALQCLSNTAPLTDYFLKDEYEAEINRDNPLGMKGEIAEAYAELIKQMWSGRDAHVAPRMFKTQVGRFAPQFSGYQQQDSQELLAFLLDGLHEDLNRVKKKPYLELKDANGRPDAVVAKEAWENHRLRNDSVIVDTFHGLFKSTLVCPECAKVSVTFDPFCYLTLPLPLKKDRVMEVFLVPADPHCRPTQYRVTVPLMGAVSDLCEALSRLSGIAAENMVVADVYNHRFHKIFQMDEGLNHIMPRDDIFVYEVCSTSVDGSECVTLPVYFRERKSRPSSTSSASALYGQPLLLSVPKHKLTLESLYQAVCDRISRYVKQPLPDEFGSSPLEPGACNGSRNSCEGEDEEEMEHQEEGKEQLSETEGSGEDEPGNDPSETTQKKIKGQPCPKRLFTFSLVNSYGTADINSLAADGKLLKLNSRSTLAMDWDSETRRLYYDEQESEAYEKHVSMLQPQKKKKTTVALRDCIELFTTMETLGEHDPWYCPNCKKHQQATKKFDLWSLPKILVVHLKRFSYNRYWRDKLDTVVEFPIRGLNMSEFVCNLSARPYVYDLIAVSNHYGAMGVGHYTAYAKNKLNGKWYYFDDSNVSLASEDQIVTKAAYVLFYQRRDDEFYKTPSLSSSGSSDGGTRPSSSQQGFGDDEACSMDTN
Outline: as §1

Measured: log2 ratio of Biotin-Ahx-Ub-VS probe labelling

Chain of USP34 (Q70CQ2 whole entry, the tested form may be a part): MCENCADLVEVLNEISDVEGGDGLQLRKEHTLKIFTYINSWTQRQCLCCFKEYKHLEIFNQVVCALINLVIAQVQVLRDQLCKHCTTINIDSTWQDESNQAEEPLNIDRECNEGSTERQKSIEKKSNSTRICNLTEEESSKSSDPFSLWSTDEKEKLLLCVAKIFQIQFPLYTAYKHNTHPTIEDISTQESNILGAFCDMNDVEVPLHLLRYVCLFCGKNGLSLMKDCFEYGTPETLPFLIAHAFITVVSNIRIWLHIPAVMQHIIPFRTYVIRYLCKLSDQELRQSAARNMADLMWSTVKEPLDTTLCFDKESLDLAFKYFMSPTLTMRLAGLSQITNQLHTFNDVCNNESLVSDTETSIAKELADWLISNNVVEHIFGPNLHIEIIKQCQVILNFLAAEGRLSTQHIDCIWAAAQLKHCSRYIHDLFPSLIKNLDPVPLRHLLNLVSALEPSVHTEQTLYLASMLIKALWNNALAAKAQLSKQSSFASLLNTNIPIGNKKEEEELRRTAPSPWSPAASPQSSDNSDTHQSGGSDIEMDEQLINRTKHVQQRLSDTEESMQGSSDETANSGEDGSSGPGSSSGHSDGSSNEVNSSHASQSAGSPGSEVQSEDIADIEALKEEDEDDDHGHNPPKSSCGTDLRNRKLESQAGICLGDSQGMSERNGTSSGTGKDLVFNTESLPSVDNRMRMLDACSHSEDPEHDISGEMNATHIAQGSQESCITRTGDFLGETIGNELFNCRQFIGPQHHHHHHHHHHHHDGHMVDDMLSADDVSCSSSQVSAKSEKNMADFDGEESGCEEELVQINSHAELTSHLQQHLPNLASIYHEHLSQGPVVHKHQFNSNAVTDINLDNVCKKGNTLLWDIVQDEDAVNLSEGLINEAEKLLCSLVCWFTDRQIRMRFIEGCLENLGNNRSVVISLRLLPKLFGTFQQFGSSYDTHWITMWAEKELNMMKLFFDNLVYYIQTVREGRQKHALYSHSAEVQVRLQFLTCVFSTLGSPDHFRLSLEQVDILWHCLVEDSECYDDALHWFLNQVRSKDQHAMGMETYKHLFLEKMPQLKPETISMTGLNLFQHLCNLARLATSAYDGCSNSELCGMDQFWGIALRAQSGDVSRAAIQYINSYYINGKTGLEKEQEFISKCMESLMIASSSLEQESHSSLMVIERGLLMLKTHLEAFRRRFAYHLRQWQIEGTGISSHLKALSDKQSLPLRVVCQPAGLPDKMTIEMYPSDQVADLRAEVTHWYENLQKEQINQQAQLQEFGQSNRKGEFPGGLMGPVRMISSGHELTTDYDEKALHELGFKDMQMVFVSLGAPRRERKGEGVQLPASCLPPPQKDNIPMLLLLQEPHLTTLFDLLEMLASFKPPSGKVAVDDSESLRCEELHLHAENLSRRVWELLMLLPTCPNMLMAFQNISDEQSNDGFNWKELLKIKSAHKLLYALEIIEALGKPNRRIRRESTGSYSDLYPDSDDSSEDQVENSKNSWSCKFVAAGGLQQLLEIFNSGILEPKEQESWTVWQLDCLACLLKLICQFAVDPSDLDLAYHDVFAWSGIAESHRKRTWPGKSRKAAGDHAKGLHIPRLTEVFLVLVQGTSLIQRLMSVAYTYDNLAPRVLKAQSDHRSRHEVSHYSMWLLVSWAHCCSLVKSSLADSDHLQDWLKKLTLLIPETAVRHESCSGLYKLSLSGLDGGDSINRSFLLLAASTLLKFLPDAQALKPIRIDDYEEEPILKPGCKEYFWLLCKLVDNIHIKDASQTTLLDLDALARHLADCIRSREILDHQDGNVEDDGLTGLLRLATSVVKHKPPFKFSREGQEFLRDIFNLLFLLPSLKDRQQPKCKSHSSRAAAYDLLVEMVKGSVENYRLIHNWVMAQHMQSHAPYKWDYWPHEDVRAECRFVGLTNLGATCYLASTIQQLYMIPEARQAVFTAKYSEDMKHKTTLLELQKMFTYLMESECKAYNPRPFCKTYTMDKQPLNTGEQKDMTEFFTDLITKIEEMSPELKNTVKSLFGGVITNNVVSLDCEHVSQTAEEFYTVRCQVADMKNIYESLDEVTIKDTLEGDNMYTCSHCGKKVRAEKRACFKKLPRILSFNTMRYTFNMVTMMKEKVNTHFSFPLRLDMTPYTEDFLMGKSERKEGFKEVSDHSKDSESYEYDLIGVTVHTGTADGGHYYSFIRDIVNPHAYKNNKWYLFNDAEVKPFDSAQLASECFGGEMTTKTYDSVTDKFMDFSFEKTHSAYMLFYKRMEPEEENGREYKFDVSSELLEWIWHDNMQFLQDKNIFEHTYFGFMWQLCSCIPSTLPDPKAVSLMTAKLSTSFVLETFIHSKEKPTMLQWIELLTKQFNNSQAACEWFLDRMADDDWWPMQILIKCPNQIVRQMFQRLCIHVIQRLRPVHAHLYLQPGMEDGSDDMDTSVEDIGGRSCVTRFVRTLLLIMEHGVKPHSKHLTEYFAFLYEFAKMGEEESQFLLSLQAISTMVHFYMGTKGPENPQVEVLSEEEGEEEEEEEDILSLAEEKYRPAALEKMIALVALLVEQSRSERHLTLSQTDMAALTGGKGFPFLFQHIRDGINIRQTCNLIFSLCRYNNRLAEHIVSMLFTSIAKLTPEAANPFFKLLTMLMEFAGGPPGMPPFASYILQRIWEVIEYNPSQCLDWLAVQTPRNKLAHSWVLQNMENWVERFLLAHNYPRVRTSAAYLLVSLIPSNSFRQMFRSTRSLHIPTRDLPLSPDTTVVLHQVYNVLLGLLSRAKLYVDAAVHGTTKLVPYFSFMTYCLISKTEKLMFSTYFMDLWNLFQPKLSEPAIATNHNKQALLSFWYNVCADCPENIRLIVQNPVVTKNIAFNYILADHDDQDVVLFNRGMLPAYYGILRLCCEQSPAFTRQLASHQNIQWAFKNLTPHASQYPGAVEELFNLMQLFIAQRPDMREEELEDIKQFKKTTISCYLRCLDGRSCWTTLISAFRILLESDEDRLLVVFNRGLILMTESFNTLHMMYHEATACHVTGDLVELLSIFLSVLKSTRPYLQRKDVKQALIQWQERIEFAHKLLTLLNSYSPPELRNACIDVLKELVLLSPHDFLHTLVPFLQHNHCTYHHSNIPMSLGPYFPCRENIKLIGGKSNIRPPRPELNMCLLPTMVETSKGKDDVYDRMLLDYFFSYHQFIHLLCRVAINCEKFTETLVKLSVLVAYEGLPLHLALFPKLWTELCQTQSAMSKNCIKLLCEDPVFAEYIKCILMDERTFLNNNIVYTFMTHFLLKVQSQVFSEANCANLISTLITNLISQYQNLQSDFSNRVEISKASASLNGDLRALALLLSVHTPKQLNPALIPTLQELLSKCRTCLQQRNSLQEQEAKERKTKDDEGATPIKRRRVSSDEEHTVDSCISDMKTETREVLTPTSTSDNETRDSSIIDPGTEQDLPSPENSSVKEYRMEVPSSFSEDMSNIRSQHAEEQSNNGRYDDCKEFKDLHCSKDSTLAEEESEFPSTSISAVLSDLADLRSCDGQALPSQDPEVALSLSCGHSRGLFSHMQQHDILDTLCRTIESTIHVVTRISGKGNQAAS

O=C(CCl)N1CCC(S(=O)(=O)c2ccc(F)cc2)CC1
inactive: [1] -0.128 | [2] -0.00998 | [3] -0.00588 | [4] 0.031 | [5] -0.218

— the supplement of paper PMC11732987, “Enantioselective OTUD7B fragment discovery through chemoproteomics screening and high-throughput optimisation” (Communications Chemistry, 2025)
